The experiment is described as follows: Confirmatory qHTS for Identification of Small Molecule Activators of Huntingtin-Antisense Promoter Activity. In short, it runs like this: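 2,500 luciferase reporter HEK293 cells/well; 24 h culture; cpds up to 57.5 uM final, PTC124 50 uM ctrl; 24 h, 37C; Dual-Glo FLuc reagent, 10 min RT; lum. Norm.: vehicle 0%, zero RLU -100%.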

Molecules are shown by their SMILES. Calls of active or inactive are those of the source. A call without a number means that no potency is given here. The call rests on the fitted dose curve; in most records, active means well fitted activation curve with a large enough effect; inconclusive means small, poorly fitted or top-dose-only effect; inactive means no such curve, though single readings can be large or run the other way.
Potency means the concentration at half of the fitted maximal effect.

In the case of `CCOc1ccc(CCNC(=O)c2cccc(-n3c(C)nc4cccnc43)c2)cc1`, the Potency entry is “inactive”.
Turning to `Cc1ccccc1CN1CCc2nc(N3CCN(c4ccccn4)CC3)ncc2C1`, the Potency entry was “inactive”.
Consider `COc1cc(OC)cc(C(=O)Nc2ccc3c(c2)CCCN3C(=O)c2cccs2)c1`, for which the Potency result was “inactive”.
Take `COc1ccc(NC(=O)Cn2c(=O)oc3cc(S(=O)(=O)N4CCCCCC4)ccc32)cc1OC`: the Potency result is “inactive”.
The value for `COc1cc(NC(=O)CSc2nc3nc(C)c(Cc4ccc(C)cc4)c(C)n3n2)cc(OC)c1` was “inactive”.
The value for `CCOc1ccc(CCNc2ncnc3onc(C)c23)cc1OCC` was “inactive”; that for `CCOc1ccc(CCNC(=O)C(CC(C)C)N2Cc3ccccc3C2=O)cc1OCC` (stereo unspecified) was “inactive”.
In the case of `O=C(Nc1cccc(Cl)c1)C1CCCN(c2nn3cc(-c4ccc(F)cc4)nc3s2)C1` (stereo unspecified), the Potency result was “inactive”.
For the compound `Cn1c(=O)n(C)c2cc(NS(=O)(=O)c3ccc(F)cc3)ccc21`, the Potency entry is “inactive”.
On to `CSc1ccc(/C=C/c2nc3ccccc3n2S(=O)(=O)c2ccc(F)c(C)c2)cc1`, for which the Potency was 0.135 µM (active).
Take `CCCCOc1ccc(CNC(=O)c2ccc(NC(=O)N3CCSc4ncccc43)cc2)cc1`: the Potency result is “inactive”.
Regarding `COc1ccc(C)cc1NC(=O)Cn1c(=O)cc(C)c2c(C)nn(C)c21`, the Potency entry was “inactive”.
As for `O=S(=O)(NCCc1csc2nc(-c3ccccc3)nn12)c1ccc(Oc2ccccc2)cc1`, the Potency result is “inactive”.
Turning to `COc1ccc(Cl)cc1C1CC(=O)Nc2cc3c(cc21)OCCO3` (stereo unspecified), the Potency entry is “inactive”.
`Cc1cc(N2CCCCC2)nc2ccc(NC(=O)/C=C/c3ccc(OC(C)C)cc3)cc12`: the Potency result is “inactive”.
Turning to `COc1ccc(NS(=O)(=O)c2ccc3c(c2)CC(C)N3C(=O)C2CCC2)cc1OC` (stereo unspecified), the Potency result is “inactive”.

For the origin of these results see PubChem BioAssay AID1508622 (National Center for Advancing Translational Sciences (NCATS), 2021).
